About 83,000 compounds went through this panel and 20% of them were active in at least one assay; those are over-represented in the sample as a whole.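 The endpoint reported here, percent growth, reads 100 for growth as untreated, 0 for no net growth and -100 for all cells dead.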 Values without a mark were called inactive. The source made the active and inactive calls. How the source made its calls: active means growth percent below 10; inactive means the rest.
tested on: MDA-MB-468 breast; assay: NCI-60 one-dose screen, 48 h (100 = growth as untreated, 0 = no growth, -100 = all killed); conditions: 10 µM unless noted

SMILES	growth
CC(=O)O[C@H]1CC[C@@]2(C)C(=CC[C@H]3[C@@H]4C[C@@H](N5CC5)[C@H](C(C)=O)[C@@]4(C)CC[C@@H]32)C1	79%
N#Cc1c(-n2c(Br)c(Br)c3cc(Br)ccc32)[nH]c2c(Br)cc(Br)cc12	-16.3% (active)
COC(=O)[C@@H](C)C[C@H](Cc1ccccc1)NC(=O)c1csc([C@@H](C[C@H](C(C)C)N(C)C(=O)C2(NC(=O)[C@H]3CCCCN3C)CCC2)OC(C)=O)n1	7.04% (active)
Clc1cccc(Cl)c1Cl	107%
